“And” between values parts separate entries of the source, which are not always exact repeats. Identical values can stand only once. Results filed as inconclusive are left out. A call without a number means that no potency is given here. The source made the active and inactive calls. Unless noted, the call rests on the fitted dose curve; in most records, active means well fitted curve in the direction sought with a large enough effect in the repeat runs; inconclusive means weak or mixed curves; inactive means no such curve, though single readings can be large; an effect the other way counts as inactive or inconclusive.
Assays:
[1] = qHTS assay for small molecules that induce genotoxicity in human embryonic kidney cells expressing luciferase-tagged ATAD5 (AID 651632); further: nearly all actives have a fitted effect of over 15% in size
How it was run: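 Genotoxicity read-out via ATAD5-luciferase: HEK293T cells, 16 hr compound incubation at 37C, Amplite detection.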

[2] = qHTS assay for small molecule agonists of the p53 signaling pathway - cell viability (AID 651633; calls by dose curve; further: series mostly up to about 83 µM; nearly all actives have a fitted effect of over 30% in size)
How it was run: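 Viability counter-read: CellTiter-Glo luminescence (30 min, room temperature) in the same p53RE-bla plates. These plates had been exposed to compounds for 16 h at 37 C.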

[3] = qHTS assay for small molecules that induce genotoxicity in human embryonic kidney cells expressing luciferase-tagged ATAD5 - cell viability (AID 651634; calls by dose curve; further: nearly all actives have a fitted effect of over 25% in size)
How it was run: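 Live-cell protease activity (CellTiter-Fluor, fluorescence) indicates viability. HEK293T cells with luciferase-tagged ATAD5; 15.5 hr compound treatment at 37C.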

[4] = qHTS assay to test for compound auto fluorescence at 590 nm (red) in HepG2 cells (AID 720674)
How it was run: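 1 hr compound incubation on HepG2 cells, 37 C, 5% CO2; plate read ex 540 nm / em 590 nm; intensities reported as Rose Bengal sodium equivalents.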

[5] = qHTS assay to test for compound auto fluorescence at 535 nm (green) in HepG2 cells (AID 720675)
[6] = qHTS assay to test for compound auto fluorescence at 460 nm (blue) in HEK293 cells (AID 720678)
How it was run: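 Auto fluorescence in the blue band was quantified as triamterene equivalency. HEK293 cells were seeded at 2,000/well, dosed after a 4-5 hr attachment, and kept overnight at 37C before the 405/460 nm reading.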

[7] = qHTS assay to test for compound auto fluorescence at 590 nm (red) in HEK293 cells (AID 720679)
How it was run: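 Autofluorescence equivalency to Rose Bengal sodium, 540/590nm, in HEK293 cells exposed overnight to 23 nL compound per well.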

[8] = qHTS assay to test for compound auto fluorescence at 535 nm (green) in HEK293 cells (AID 720680)
[9] = qHTS assay to test for compound auto fluorescence at 460 nm (blue) in HEK293 cell free culture (AID 720681)
How it was run: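 Blue fluorescence (Ex 405/Em 460 nm, triamterene-equivalent) was read immediately after pin transfer of compound or DMSO into medium (DMEM, 10% FBS) without cells.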

[10] = qHTS assay to test for compound auto fluorescence at 535 nm (green) in HEK293 cell free culture (AID 720682)
How it was run: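 DMEM + 10% FBS, cell-free; cpd or DMSO pinned in; Ex485/Em535 read; output as fluorescein-equivalent signal.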

[11] = qHTS assay to test for compound auto fluorescence at 590 nm (red) in HepG2 cell free culture (AID 720684)
How it was run: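 Plate contents were MEM with 10% FBS plus test compound or DMSO, no cells. Fluorescence was recorded with 540 nm excitation and 590 nm emission.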

[12] = qHTS assay to test for compound auto fluorescence at 460 nm (blue) in HepG2 cell free culture (AID 720685)
How it was run: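 Compound (23 nL) or DMSO pinned into cell-free MEM with 10% FBS; blue fluorescence read at 405/460 nm excitation/emission, expressed as auto-fluorescence equivalency to triamterene.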

[13] = qHTS assay to test for compound auto fluorescence at 535 nm (green) in HepG2 cell free culture (AID 720686)
[14] = qHTS assay to test for compound auto fluorescence at 460 nm (blue) in HepG2 cells (AID 720687)
How it was run: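 Blue-channel autofluorescence (Ex/Em 405/460 nm, triamterene-equivalent) was measured after 1 hr compound exposure at 37 C, 5% CO2. Cells were HepG2, plated overnight at 37 C in MEM plus 10% FBS.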

[15] = qHTS assay for small molecule disruptors of the mitochondrial membrane potential - cell viability (AID 720634; calls by dose curve;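 further: human HepG2 liver cancer cells; series mostly up to about 83 µM; nearly all actives have a fitted effect of over 20% in size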)
How it was run: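 Human hepatoma HepG2 cells were treated for 1 hr with test chemicals, then given m-MPI dye and CellTiter-Glo. Cell viability reflects luminescence proportional to cellular ATP.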

[16] = qHTS assay to test for compound auto fluorescence at 590 nm (red) in HEK293 cell free culture (AID 720683)
How it was run: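 Red-channel autofluorescence of compounds in culture medium (DMEM, 10% FBS), no cells, measured at 540/590 nm. Rose Bengal sodium is the reference fluorophore for equivalence.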

[17] = molecular target: Glucocorticoid receptor (Homo sapiens) (UniProt P04150); test: qHTS assay to identify small molecule agonists of the glucocorticoid receptor (GR) signaling pathway (AID 720691; active means well fitted activation curve with a large enough effect in the signal ratio in the repeat runs, not every such curve was filed as active; the % refers to the signal ratio)
How it was run: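 Beta-lactamase reporter activity, read as fluorescence intensity, was measured in GR-bla HeLa cells exposed to compounds for 18 h at 37 C and then loaded with LiveBLAzer B/G FRET substrate for 2 h at room temperature.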

[18] = qHTS assay for small molecule disruptors of the mitochondrial membrane potential (AID 720635); further: potency means the concentration at half of the fitted maximal effect
How it was run: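 Mitochondrial membrane potential tracked with Mito-MPS dye, red aggregates (ex 540/em 590 nm) against green monomers (ex 490/em 535 nm). Compound treatment 1 hr at 37C, dye 30 min in HepG2.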

[19] = molecular target: Glucocorticoid receptor (Homo sapiens) (UniProt P04150); test: qHTS assay to identify small molecule antagonists of the glucocorticoid receptor (GR) signaling pathway (AID 720692; active means well fitted inhibition curve with a large enough effect in the signal ratio in the repeat runs, not every such curve was filed as active; the % refers to the signal ratio; further: potency means the concentration at half of the fitted maximal effect)
How it was run: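 Fluorescence from cleaved LiveBLAzer B/G FRET substrate reports GRE-driven beta-lactamase in HeLa cells; compounds are tested against 5 nM dexamethasone (final) over 18 h at 37 C, substrate incubation 2 h at room temperature.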

[20] = qHTS assay for small molecule agonists of the p53 signaling pathway (AID 651631; calls by dose curve; further: nearly all actives have a fitted effect of over 15% in size)
How it was run: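 Testing took place in human colorectal HCT-116 cells with stable p53RE-driven beta-lactamase. After 16 h of compound exposure at 37 °C, a FRET substrate was added and fluorescence recorded 2 h later.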

Sequence of Glucocorticoid receptor (Homo sapiens) (P04150 whole entry, looked up): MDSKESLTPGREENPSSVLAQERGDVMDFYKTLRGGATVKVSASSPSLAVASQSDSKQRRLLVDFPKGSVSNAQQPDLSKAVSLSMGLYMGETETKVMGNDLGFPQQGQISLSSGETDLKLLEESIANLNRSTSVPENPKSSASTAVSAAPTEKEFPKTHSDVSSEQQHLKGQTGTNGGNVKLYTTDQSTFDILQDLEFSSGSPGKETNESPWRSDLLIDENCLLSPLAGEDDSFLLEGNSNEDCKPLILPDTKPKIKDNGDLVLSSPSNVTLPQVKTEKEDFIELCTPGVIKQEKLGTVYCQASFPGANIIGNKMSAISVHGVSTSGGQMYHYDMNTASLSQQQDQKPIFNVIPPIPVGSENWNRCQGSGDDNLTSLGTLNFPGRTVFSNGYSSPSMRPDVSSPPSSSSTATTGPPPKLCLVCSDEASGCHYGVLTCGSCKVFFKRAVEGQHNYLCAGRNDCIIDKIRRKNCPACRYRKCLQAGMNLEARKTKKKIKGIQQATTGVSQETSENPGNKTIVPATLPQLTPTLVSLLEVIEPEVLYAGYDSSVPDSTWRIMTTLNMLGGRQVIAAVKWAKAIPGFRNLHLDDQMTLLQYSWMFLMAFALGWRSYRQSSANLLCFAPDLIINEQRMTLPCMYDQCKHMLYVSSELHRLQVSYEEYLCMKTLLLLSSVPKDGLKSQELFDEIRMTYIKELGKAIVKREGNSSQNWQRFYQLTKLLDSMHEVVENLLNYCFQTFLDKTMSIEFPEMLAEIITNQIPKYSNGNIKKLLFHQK

Row | SMILES | outcome [1] | outcome [2] | outcome [3] | outcome [4] | outcome [5] | outcome [6] | outcome [7] | outcome [8] | outcome [9] | outcome [10] | outcome [11] | outcome [12] | outcome [13] | outcome [14] | Potency [15] | outcome [16] | outcome [17] | Potency [18] | Potency [19] | outcome [20]
1 | C1CN2CCN1CC2 | inactive | inactive | inactive | inactive | inactive | inactive | inactive | inactive | inactive | inactive | inactive | inactive | inactive | inactive | – | – | – | – | – | –
2 | Cc1cccc([N+](=O)[O-])c1 | inactive | inactive | inactive | inactive | inactive | inactive | inactive | inactive | inactive | inactive | – | inactive | inactive | inactive | inactive | inactive | inactive | – | – | –
3 | CN(N=O)c1ccccc1 | inactive | inactive | inactive | inactive | inactive | inactive | inactive | inactive | inactive | inactive | inactive | inactive | inactive | inactive | inactive | – | inactive | inactive | inactive | –
4 | COc1ccc2c3c1O[C@H]1[C@@H](O)C=C[C@H]4[C@@H](C2)N(C)CC[C@@]341 | inactive | inactive | inactive | inactive | inactive | inactive | inactive | inactive | inactive | inactive | inactive | inactive | inactive | inactive | inactive | inactive | – | – | – | –
5 | O=S(=O)(c1ccc(Cl)cc1)c1cc(Cl)c(Cl)cc1Cl | inactive | inactive | inactive | inactive | inactive | inactive | inactive | inactive | inactive | inactive | inactive | inactive | inactive | inactive | inactive | inactive | – | 12.2 µM (active) and 13.7 µM (active) | – | –
6 | CCNc1nc(NC(C)C)nc(SC)n1 | inactive | inactive | inactive | inactive | inactive | inactive | inactive | inactive | inactive | inactive | – | inactive | inactive | inactive | inactive | – | – | – | – | –
7 | O=C1CCCN1 | inactive | inactive | inactive | inactive | inactive | inactive | inactive | inactive | inactive | inactive | inactive | inactive | inactive | inactive | inactive | – | inactive | inactive | inactive | –
8 | Clc1ccccc1Cl | inactive | inactive | inactive | inactive | inactive | inactive | inactive | inactive | inactive | inactive | – | inactive | inactive | inactive | inactive | inactive | inactive | – | – | –
9 | Nc1ccc(Br)cc1 | inactive | inactive | inactive | inactive | inactive | inactive | inactive | inactive | inactive | inactive | inactive | inactive | inactive | inactive | inactive | inactive | inactive | inactive | – | –
10 | CC(C)=C[C@@H]1[C@@H](C(=O)OCc2coc(Cc3ccccc3)c2)C1(C)C | inactive | inactive | inactive | inactive | inactive | inactive | inactive | inactive | inactive | inactive | inactive | inactive | inactive | inactive | inactive | – | inactive | – | inactive | –
11 | CON(C)C(=O)Nc1ccc(Cl)c(Cl)c1 | inactive | inactive | inactive | inactive | inactive | inactive | inactive | inactive | inactive | inactive | – | inactive | inactive | inactive | – | inactive | inactive | – | – | inactive
12 | Cc1ccc(N)cc1N | inactive | inactive | inactive | inactive | inactive | – | inactive | inactive | – | inactive | inactive | inactive | inactive | – | inactive | – | inactive | – | inactive | inactive
13 | CC1C=[C-]C=C1.[C-]#[O+].[C-]#[O+].[C-]#[O+].[Mn] | inactive | inactive | inactive | inactive | inactive | inactive | inactive | inactive | inactive | inactive | inactive | inactive | inactive | inactive | inactive | inactive | – | inactive | inactive | –
14 | COC(=O)c1ccccc1N | – | inactive | inactive | inactive | inactive | inactive | inactive | inactive | inactive | inactive | inactive | inactive | inactive | inactive | inactive | inactive | inactive | inactive | – | inactive
15 | [O-][Cl+2]([O-])O | – | inactive | – | inactive | inactive | inactive | inactive | inactive | inactive | inactive | inactive | inactive | inactive | inactive | inactive | – | – | – | – | inactive
16 | CN(C)[C@@H]1C(=O)C(C(N)=O)=C(O)[C@@]2(O)C(=O)C3=C(O)c4c(O)cccc4[C@@](C)(O)[C@H]3C[C@@H]12 | – | inactive | inactive | inactive | inactive | inactive | inactive | inactive | inactive | inactive | inactive | inactive | inactive | inactive | inactive | – | – | – | inactive | inactive
17 | CN1C(=O)CN=C(c2ccccc2)c2cc(Cl)ccc21 | – | inactive | inactive | inactive | inactive | inactive | inactive | inactive | inactive | inactive | inactive | inactive | inactive | inactive | inactive | – | – | inactive | 13.4 µM (active) and 28 µM (active) | inactive

Reference: PubChem BioAssay (Tox21)
